Where “and” joins values, the source holds several entries; their conditions need not be identical. Identical values can stand only once. This is part of a sample that, as a whole, favours compounds with a hit. Of some 79,000 tested, about 15% had one in any assay. Calls of active or inactive are those of the source. Cut-off read from the data, not from the text of the source: active = growth inhibition above about 70%; inactive = the rest.
Experiment: NCI Yeast Anticancer Drug Screen. Data for the mec2-1 strain (AID 157)
Details: S. cerevisiae mec2-1 strain, at 50.0 µM (retest, dose inferred, filed as 5.0), hits give high values
In short: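 Mutant yeast (mec2-1) grown with compound; growth inhibition relative to vehicle control reported.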

| SMILES | growth inhibition |
| --- | --- |
| CC(=O)OC1=CC2=CCC3C(CCC4(C)C(C(C)=O)CCC34)C2(C)CC1 (stereo not given) | 7% (inactive) |
| CCN1CCC(O)(/C=C/c2ccccc2C)C(C(=O)/C=C/c2ccccc2C)C1 (stereo not given) | 74% (active) |
| Cc1c(Cl)ccc2c(C(O)CNCc3ccccc3)cc(-c3ccc(Cl)cc3)nc12 (stereo not given) | 95% (active) |
| COc1ccc(C2CC(c3c(O)ccc4ccccc34)=NN2)cc1OC (stereo not given) | 97% (active) |
| O=c1[nH]c2c([N+](=O)[O-])cc(Cl)cc2nc1/C=C(\O)c1ccco1 | 44% (inactive) |
| CN(C(=O)c1ccccc1)C1(COC(=O)c2ccccc2)CCCCC1 | -9% (inactive) |
| CCOC(=O)Nc1cc2c(cc1Br)-c1ccccc1C2O (stereo not given) | 12% (inactive) |
| Nc1ccc2[nH]c3ccccc3c2c1 | 1% (inactive) |
| CCCCCCC(C)S(=O)(=O)c1ccc(C)cc1 (stereo not given) | 83% (active) |
| COC(=O)/C(=C/C=C(c1ccccc1)c1ccccc1)N(C(C)=O)C(C)=O | 25% (inactive) |
| O=C(NNc1nc(-c2ccccc2)cs1)C(F)(F)F | 98% (active) |
| Nc1nc(-c2ccc(Cl)cc2)cs1 | 91% (active) |
| CC1(C)OC2C(COC(c3ccccc3)(c3ccccc3)c3ccccc3)OC(n3cnc4c(N)ncnc43)C2O1 (stereo not given) | 99% (active) |
| COC(=O)/C=N/O | -6% (inactive) |
| C=CCCCCO/N=C/c1c2c(O)c3c(O)c(C)c4c(c3c1O)C(=O)C(C)(O/C=C/C(OC)C(C)C(OC(C)=O)C(C)C(O)C(C)C(O)C(C)/C=C/C=C(\C)C(=O)N2)O4 (stereo not given) | 91% (active) |
| C=C1C[C@H](O)[C@H]2C(C[Se]c3ccccc3)C(=O)O[C@@H]2[C@H]2[C@H](C)C(O)C[C@@H]12 (stereo not given in full) | -7% (inactive) |
| COC(=O)CCC(NC(=S)N/N=C(\C)c1cnc2ccccc2n1)C(=O)OC (stereo not given) | 1% (inactive) |
| CC(=O)Oc1c2c(c(OC(C)=O)c3c1n(C(C)=O)c1ccccc1n3C(C)=O)n(C(C)=O)c1ccccc1n2C(C)=O | 42% (inactive) |
| Oc1c(Cl)ccc2cccnc12 | 99% (active) |
| COc1ccc2c(Cc3cc(Cl)ccc3O)cncc2c1O | 60% (inactive) |
| CCCCCCCCCCCC1=NCC(C)N1 (stereo not given) | 27% (inactive) |
| c1ccc2c(B(c3cccc4ccccc34)c3cccc4ccccc34)cccc2c1 | 99% (active) |
| Cc1ccc(S(=O)(=O)Nn2c(S)c(C#N)c(-c3ccc([N+](=O)[O-])cc3)c(C#N)c2=O)cc1 | 35% (inactive) |
| COC1=C(/C(=N/Nc2ccc([N+](=O)[O-])cc2[N+](=O)[O-])c2ccccc2)COC1=O | -4% (inactive) |

Same assay, conditions: S. cerevisiae mec2-1 strain, at 50.0 µM, hits give high values

| SMILES | growth inhibition |
| --- | --- |
| CC(=O)OC1=CC2=CCC3C(CCC4(C)C(C(C)=O)CCC34)C2(C)CC1 (stereo not given) | 10.9% (inactive) |
| CC(=O)OCC(OC(C)=O)C(OC(C)=O)C(OC(C)=O)C(COC(C)=O)OC(C)=O (stereo not given) | 9.3% (inactive) and -7.9% (inactive) and -11.8% (inactive) |
| CCN1CCC(O)(/C=C/c2ccccc2C)C(C(=O)/C=C/c2ccccc2C)C1 (stereo not given) | 98.2% (active) |
| Cc1c(Cl)ccc2c(C(O)CNCc3ccccc3)cc(-c3ccc(Cl)cc3)nc12 (stereo not given) | 91% (active) |
| COc1ccc(C2CC(c3c(O)ccc4ccccc34)=NN2)cc1OC (stereo not given) | 91.8% (active) |
| O=c1[nH]c2c([N+](=O)[O-])cc(Cl)cc2nc1/C=C(\O)c1ccco1 | 56.1% (inactive) |
| CN(C(=O)c1ccccc1)C1(COC(=O)c2ccccc2)CCCCC1 | -5.95% (inactive) |
| CCOC(=O)Nc1cc2c(cc1Br)-c1ccccc1C2O (stereo not given) | -5.6% (inactive) |
| Nc1ccc2[nH]c3ccccc3c2c1 | -17.6% (inactive) |
| CCCCCCC(C)S(=O)(=O)c1ccc(C)cc1 (stereo not given) | 84.7% (active) |
| COC(=O)/C(=C/C=C(c1ccccc1)c1ccccc1)N(C(C)=O)C(C)=O | 99.6% (active) |
| O=C(NNc1nc(-c2ccccc2)cs1)C(F)(F)F | 89.7% (active) |
| Nc1nc(-c2ccc(Cl)cc2)cs1 | 97.4% (active) |
| CC1(C)OC2C(COC(c3ccccc3)(c3ccccc3)c3ccccc3)OC(n3cnc4c(N)ncnc43)C2O1 (stereo not given) | 56.8% (inactive) |
| COC(=O)/C=N/O | -6.9% (inactive) |
| C=CCCCCO/N=C/c1c2c(O)c3c(O)c(C)c4c(c3c1O)C(=O)C(C)(O/C=C/C(OC)C(C)C(OC(C)=O)C(C)C(O)C(C)C(O)C(C)/C=C/C=C(\C)C(=O)N2)O4 (stereo not given) | 91.8% (active) |
| C=C1C[C@H](O)[C@H]2C(C[Se]c3ccccc3)C(=O)O[C@@H]2[C@H]2[C@H](C)C(O)C[C@@H]12 (stereo not given in full) | 20.6% (inactive) |
| COC(=O)CCC(NC(=S)N/N=C(\C)c1cnc2ccccc2n1)C(=O)OC (stereo not given) | 16.2% (inactive) |
| CC(=O)Oc1c2c(c(OC(C)=O)c3c1n(C(C)=O)c1ccccc1n3C(C)=O)n(C(C)=O)c1ccccc1n2C(C)=O | 74.8% (active) |
| OCC(O)C(O)C(O)C(O)C(SCc1ccccc1)SCc1ccccc1 (stereo not given) | -1.5% (inactive) and -0.6% (inactive) and 8.55% (inactive) |
| Oc1c(Cl)ccc2cccnc12 | 93.8% (active) |
| COc1ccc2c(Cc3cc(Cl)ccc3O)cncc2c1O | 31.6% (inactive) |
| CCCCCCCCCCCC1=NCC(C)N1 (stereo not given) | -2.95% (inactive) |
| c1ccc2c(B(c3cccc4ccccc34)c3cccc4ccccc34)cccc2c1 | 98.9% (active) |
| Cc1ccc(S(=O)(=O)Nn2c(S)c(C#N)c(-c3ccc([N+](=O)[O-])cc3)c(C#N)c2=O)cc1 | 46.6% (inactive) |
| COC1=C(/C(=N/Nc2ccc([N+](=O)[O-])cc2[N+](=O)[O-])c2ccccc2)COC1=O | 9.25% (inactive) |

Source: PubChem BioAssay (NCI)
